T1: CD2BP2 256-341 GYF (domain begin residue: 256, domain end residue: 341), O95400
T1 chain: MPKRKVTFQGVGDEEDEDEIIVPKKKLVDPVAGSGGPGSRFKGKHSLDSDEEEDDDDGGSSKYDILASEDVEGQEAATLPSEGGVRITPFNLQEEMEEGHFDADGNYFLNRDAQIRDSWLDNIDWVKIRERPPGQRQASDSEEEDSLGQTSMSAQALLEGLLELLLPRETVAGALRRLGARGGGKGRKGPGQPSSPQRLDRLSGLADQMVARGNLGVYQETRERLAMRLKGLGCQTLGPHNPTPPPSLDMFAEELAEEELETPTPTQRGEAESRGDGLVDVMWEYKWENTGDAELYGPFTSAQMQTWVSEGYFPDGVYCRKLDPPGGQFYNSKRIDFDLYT

T2: GIGYF2 507-602 GYF (domain begin residue: 507, domain end residue: 602), Q6Y7W6
T2 chain: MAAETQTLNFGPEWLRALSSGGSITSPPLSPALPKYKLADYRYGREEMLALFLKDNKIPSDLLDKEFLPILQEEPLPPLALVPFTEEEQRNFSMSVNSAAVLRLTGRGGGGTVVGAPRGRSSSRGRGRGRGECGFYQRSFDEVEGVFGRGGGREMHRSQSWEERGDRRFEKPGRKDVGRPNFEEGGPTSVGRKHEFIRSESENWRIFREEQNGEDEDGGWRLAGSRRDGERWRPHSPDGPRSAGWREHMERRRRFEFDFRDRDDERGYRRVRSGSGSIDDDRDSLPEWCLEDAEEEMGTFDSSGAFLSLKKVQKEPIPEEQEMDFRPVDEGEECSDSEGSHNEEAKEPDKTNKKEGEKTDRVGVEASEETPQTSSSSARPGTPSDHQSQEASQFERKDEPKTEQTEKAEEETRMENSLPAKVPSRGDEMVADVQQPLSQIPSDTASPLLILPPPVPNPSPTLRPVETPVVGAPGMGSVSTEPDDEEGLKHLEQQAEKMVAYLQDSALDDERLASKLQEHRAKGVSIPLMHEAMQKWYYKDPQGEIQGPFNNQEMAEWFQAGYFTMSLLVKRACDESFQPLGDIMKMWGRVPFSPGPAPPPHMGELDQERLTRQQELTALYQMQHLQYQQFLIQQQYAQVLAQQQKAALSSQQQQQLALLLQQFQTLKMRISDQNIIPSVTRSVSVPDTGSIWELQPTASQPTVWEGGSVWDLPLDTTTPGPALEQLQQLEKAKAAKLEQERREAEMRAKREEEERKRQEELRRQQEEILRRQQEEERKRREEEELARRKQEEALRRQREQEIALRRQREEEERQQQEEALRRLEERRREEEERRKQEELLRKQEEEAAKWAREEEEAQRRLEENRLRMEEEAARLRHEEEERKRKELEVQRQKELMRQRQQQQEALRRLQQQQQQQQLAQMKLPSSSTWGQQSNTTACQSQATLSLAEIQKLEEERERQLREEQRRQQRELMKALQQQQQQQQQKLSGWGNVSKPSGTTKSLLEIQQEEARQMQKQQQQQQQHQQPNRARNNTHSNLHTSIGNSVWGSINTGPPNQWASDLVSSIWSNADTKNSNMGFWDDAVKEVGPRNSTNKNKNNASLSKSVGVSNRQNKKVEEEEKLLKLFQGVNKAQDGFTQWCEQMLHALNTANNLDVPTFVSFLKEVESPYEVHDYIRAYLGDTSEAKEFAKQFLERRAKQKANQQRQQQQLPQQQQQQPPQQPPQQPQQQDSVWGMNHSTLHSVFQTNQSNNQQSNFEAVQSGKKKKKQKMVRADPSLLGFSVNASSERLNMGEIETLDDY

T3: CLTC 1-363 Clathrin_propel+Clathrin-link (domain begin residue: 1, domain end residue: 363), Q00610
T3 chain: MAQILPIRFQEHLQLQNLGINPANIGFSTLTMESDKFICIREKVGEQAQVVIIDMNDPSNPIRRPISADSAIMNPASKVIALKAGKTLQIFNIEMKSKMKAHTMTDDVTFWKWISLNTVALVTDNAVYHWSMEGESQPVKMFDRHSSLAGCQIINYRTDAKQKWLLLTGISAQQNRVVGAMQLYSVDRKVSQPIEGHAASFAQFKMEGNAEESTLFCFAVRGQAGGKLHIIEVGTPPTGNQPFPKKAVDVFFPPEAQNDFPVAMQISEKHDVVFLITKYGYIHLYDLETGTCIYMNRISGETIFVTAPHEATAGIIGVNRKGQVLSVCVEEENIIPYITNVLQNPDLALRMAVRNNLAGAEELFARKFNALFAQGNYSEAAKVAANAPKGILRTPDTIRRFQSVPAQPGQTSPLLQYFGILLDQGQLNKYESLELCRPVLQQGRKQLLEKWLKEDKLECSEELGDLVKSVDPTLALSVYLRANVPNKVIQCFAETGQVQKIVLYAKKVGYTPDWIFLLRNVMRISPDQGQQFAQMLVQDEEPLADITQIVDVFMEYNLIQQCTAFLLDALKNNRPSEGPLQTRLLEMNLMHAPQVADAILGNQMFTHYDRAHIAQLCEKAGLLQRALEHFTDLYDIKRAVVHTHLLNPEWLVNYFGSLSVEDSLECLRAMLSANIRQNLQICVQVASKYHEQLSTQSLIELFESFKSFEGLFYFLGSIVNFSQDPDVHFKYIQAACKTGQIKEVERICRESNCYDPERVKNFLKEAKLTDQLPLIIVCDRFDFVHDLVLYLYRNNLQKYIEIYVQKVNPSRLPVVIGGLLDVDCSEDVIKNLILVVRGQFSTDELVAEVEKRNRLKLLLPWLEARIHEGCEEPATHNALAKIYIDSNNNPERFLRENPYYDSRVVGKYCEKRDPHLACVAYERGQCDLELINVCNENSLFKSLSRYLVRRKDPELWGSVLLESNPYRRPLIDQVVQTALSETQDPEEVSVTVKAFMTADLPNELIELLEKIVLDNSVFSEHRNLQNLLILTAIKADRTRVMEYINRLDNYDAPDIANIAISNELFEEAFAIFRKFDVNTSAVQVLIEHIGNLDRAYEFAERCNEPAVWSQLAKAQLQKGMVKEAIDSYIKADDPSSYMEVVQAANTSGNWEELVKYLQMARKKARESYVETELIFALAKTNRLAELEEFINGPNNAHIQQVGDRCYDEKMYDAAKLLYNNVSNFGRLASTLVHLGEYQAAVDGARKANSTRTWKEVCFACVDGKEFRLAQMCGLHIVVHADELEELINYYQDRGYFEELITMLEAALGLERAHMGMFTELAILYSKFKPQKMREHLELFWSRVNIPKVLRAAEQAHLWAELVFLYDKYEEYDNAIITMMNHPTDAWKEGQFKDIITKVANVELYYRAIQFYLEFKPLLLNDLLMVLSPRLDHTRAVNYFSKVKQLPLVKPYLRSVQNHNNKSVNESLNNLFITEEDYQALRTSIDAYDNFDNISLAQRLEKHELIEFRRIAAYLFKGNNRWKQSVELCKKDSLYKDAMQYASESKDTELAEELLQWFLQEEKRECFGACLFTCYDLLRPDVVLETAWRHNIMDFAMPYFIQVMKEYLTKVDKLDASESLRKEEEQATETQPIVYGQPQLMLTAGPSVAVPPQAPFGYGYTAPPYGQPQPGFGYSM

B1: unnamed (peptide)
chain: YQMQQWQFSPEIWLNM
B2: unnamed (peptide)
chain: IQKWMNFDDFATAVFH
B3: unnamed (peptide)
chain: HWIDSWEGFRARVIPS
B4: unnamed (peptide)
chain: HDVWASSWNWDDFRLN
B5: unnamed (peptide)
chain: RDEAHMEWHFPSIWLT
B6: unnamed (peptide)
chain: QFLPTTWQDYLLYMDQ
B7: unnamed (peptide)
chain: PPPGYSKWTWSVQERV
B8: unnamed (peptide)
chain: QEFMSISYPPGMPQDP
B9: unnamed (peptide)
chain: GHPPGWSEFGWEHLVI
B10: unnamed (peptide)
chain: TIPPGYFKWVGEVRDE
B11: unnamed (peptide)
chain: EPPGWEVRQPGMVQVQ
B12: unnamed (peptide)
chain: TAPPGYGARYMETPYV
B13: unnamed (peptide)
chain: MEEPPGYRLNMYAMSY
B14: unnamed (peptide)
chain: EDPTLKVGHPPGWSFK
B15: unnamed (peptide)
chain: WQATDYPQQPPPGWKE
B16: unnamed (peptide)
chain: YPYPPGWDSNYAQRVE
B17: unnamed (peptide)
chain: GWEPQWFPSEHLADGN
B18: unnamed (peptide)
chain: GPLAWFLEDPYSSRVG
B19: unnamed (peptide)
chain: WDGQAWHLSDPYLWEM
B20: unnamed (peptide)
chain: NSMSYMDIVWHSFDTI
B21: unnamed (peptide)
chain: QQWDPSWYYPQELVKM
B22: unnamed (peptide)
chain: IDYESIFYEGMHWHTL
B23: unnamed (peptide)
chain: LNWWTYEELQDLEQFT
B24: unnamed (peptide)
chain: MTWTATWYASDPYMEV
B25: unnamed (peptide)
chain: SQPEQMQWHTYDPYDL
B26: unnamed (peptide)
chain: MDSWHYDMIPGEWLRV
B27: unnamed (peptide)
chain: WPNLEWMWDDEDMQFH
B28: unnamed (peptide)
chain: SDGDLIWWDWAYNAEQ
B29: unnamed (peptide)
chain: DLMWWPETELHQGSWS
B30: unnamed (peptide)
chain: VSYPLVDLSDWHMWTN
B31: unnamed (peptide)
chain: GMSPLIEWPEEWWWLD

Each binder was assayed against CBX3 109-173 Chromo_shadow (domain begin residue: 109, domain end residue: 173), Q13185 (assay: phage ELISA signal ratio (GST-PRM binding over GST background); higher = stronger binding of peptide-phage to the PRM).
CBX3 109-173 Chromo_shadow (domain begin residue: 109, domain end residue: 173), Q13185, sequence (Q13185 whole entry, the tested form may be a part): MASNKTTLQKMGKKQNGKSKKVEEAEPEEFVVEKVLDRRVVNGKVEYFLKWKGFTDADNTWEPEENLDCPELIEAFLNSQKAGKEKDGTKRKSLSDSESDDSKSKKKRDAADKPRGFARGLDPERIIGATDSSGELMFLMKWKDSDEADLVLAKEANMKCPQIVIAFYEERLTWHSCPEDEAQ
Experimental: (§1)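 Phage-displayed random hexadecapeptides (Cys-free, flanked by invariant Gly linkers, fused to the M13 P8 major coat protein) were selected over 5 rounds against GST-fused human PRM domains. Individual clones from rounds 4-5 were tested by phage ELISA, and positive clones binding the target but not GST were sequenced. Values are the ELISA signal ratio of target over background (GST); the background signal is given separately.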

Binder | phage ELISA signal ratio
B1 | 7.79
B2 | 11.5
B3 | 12.6
B4 | 12.7
B5 | 16.2

Each binder was assayed against CBX5 109-173 Chromo_shadow (domain begin residue: 109, domain end residue: 173), P45973 in the same assay as above.
CBX5 109-173 Chromo_shadow (domain begin residue: 109, domain end residue: 173), P45973, sequence (P45973 whole entry): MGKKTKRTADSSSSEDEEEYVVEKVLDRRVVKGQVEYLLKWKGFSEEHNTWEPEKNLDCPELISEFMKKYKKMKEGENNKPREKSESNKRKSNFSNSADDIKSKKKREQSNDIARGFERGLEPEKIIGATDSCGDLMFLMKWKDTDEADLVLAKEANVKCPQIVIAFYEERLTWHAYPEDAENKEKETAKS
Experimental: as §1

Binder | phage ELISA signal ratio
B6 | 3.39

Molecular target: T1, CD2BP2 256-341 GYF (domain begin …
Experiment: as above
Experimental: as §1

Binder | phage ELISA signal ratio
B7 | 14.2
B8 | 14.4
B9 | 16.2
B10 | 16.3
B11 | 16.9
B12 | 16.9
B13 | 17.5
B14 | 17.6
B15 | 18.9
B16 | 19.2

Molecular target: T2, GIGYF2 507-602 GYF (domain begin …
Experiment: as above
Experimental: as §1

Binder | phage ELISA signal ratio
B11 | 17.5

The binders below were run against CKS1B 1-79 CKS (domain begin residue: 1, domain end residue: 79), P61024 in the same assay as above.
CKS1B 1-79 CKS (domain begin residue: 1, domain end residue: 79), P61024, sequence (P61024 whole entry): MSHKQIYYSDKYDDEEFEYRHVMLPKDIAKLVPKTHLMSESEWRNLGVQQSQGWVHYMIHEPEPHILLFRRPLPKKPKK
Experimental: as §1

Binder | phage ELISA signal ratio
B17 | 7.45
B18 | 11.1
B19 | 17.9
B20 | 19.2
B21 | 20.5
B22 | 22.1
B23 | 22.8
B24 | 28.8
B25 | 30.4
B26 | 34.3

Molecular target: T3, CLTC 1-363 …
Experiment: as above
Experimental: as §1

Binder | phage ELISA signal ratio
B27 | 15.5
B28 | 15.9
B29 | 17.3
B30 | 20.8
B31 | 21

— the supplement of paper PMC7724964
